This is one part of a sample in which hits are shown more often than they occur.
Dicer inh – blocks human Dicer maturation of pre-miR-21 | hit rate 6% among 47,000 | AID 1347074 | z-score at 25 µM | cat-ELCCA pre-miR-21 Dicer processing, chemiluminescence; stronger effect = higher value; in the data active means z-score above about 3, passing the limit was not always enough;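 further: higher signal means more uncleaved substrate so more Dicer inhibition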
Target sequence (Q9UPY3 whole entry, looked up): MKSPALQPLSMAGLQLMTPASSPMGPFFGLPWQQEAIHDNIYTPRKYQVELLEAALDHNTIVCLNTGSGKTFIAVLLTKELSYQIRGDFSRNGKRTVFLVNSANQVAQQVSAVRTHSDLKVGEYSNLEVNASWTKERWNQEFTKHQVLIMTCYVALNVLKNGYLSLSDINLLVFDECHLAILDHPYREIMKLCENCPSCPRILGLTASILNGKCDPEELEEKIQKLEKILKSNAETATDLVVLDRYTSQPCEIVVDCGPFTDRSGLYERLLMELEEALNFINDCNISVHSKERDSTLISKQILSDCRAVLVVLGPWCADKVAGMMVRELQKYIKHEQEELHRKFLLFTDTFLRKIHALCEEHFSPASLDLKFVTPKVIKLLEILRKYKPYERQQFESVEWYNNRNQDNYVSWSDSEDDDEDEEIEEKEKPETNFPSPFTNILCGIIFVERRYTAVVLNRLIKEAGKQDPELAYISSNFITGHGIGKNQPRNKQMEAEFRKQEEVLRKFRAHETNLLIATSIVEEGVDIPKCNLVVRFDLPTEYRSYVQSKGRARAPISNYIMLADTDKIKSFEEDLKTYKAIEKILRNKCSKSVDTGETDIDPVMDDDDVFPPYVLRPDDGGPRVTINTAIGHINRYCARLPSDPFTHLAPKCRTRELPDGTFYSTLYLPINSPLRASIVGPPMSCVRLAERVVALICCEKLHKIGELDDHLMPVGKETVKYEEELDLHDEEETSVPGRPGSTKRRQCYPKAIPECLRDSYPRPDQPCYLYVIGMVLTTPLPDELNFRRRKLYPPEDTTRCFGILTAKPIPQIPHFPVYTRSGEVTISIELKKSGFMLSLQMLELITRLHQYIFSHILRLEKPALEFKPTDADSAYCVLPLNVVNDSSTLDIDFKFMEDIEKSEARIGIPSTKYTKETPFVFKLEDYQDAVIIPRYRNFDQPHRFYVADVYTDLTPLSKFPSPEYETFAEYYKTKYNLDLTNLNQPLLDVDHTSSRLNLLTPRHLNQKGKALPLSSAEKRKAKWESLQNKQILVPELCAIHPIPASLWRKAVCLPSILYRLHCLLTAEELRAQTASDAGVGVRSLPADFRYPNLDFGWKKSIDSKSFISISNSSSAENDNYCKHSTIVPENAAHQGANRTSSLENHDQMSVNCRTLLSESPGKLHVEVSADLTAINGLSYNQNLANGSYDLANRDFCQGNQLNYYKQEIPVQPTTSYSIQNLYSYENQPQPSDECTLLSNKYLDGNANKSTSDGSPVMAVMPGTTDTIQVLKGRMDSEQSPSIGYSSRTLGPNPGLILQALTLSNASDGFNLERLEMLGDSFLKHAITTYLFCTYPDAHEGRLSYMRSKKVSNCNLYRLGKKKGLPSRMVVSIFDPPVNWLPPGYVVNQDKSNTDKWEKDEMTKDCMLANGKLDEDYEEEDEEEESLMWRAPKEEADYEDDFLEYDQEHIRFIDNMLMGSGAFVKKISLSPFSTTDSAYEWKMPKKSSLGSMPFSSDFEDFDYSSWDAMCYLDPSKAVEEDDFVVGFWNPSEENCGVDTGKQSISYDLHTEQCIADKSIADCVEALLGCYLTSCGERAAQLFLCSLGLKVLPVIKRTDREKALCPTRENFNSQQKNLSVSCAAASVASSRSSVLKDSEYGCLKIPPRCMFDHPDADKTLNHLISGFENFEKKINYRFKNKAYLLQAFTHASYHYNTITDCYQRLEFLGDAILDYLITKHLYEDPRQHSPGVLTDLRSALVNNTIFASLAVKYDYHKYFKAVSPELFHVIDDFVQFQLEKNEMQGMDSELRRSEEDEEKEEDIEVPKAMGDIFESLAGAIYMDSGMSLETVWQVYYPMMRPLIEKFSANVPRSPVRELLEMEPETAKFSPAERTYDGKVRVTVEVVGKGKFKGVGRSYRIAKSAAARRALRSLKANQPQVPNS
A number is an active result; 0 = inactive.

SMILES	Dicer inh
COC(=O)c1sc(N2C(=O)c3oc4ccccc4c(=O)c3C2c2cccnc2)nc1C (configuration not stated)	0
Cc1ccc(S(=O)(=O)N=S2(=O)CCCS(=O)(=O)C2)cc1 (configuration not stated)	0
COc1cccc(C2CC(c3ccccc3)=NN2C(=O)CCCC(=O)O)c1OC (configuration not stated)	0
Cc1ccc(O)c(C2Nc3c(C)cccc3-c3cc(C)nn32)c1 (configuration not stated)	5.7
CCOc1cccc(C2c3c(oc4ccccc4c3=O)C(=O)N2c2ccccn2)c1 (configuration not stated)	5.91
Nc1c(C(=O)N/N=C/c2ccccc2)oc2nc(-c3ccc(Cl)cc3)cc(-c3ccccc3)c12	0
CCOC(=O)C1CCN(c2sccc2[N+](=O)[O-])CC1	0
CCOc1ccc(C2C(C(=O)OCCOC)=C(C)N=C3SCCC(=O)N32)cc1 (configuration not stated)	0
Cc1cccc(OCC(O)Cn2cnc3ccccc32)c1 (configuration not stated)	3.7
CN(C)CCN1C(=O)C(=O)c2ccccc21	0
O=C(NCc1ccco1)C1CCCN1S(=O)(=O)c1ccc2ccccc2c1 (configuration not stated)	0
C=CCOC(=O)C1=C(C)NC2=C(C(=O)CC(C)(C)C2)C1c1cccc(O)c1 (configuration not stated)	0
Cc1ccccc1-c1noc(-c2ccccc2C)n1	0
Cn1cc(C(=O)O/N=C(/N)c2ccc(Cl)cc2)c(C(F)(F)F)n1	0
Cc1cccn2cc(-c3ccc(F)cc3)cc12	4.42
Cn1c(=O)c2c(ncn2CC(=O)NC2CCSC2=O)n(C)c1=O (configuration not stated)	0
Cc1ccc(COn2c(-c3ccccc3)nc3ccccc3c2=O)cc1	0
CC(C)OC(=O)Cn1cnc([N+](=O)[O-])n1	0
N/C(CS(=O)(=O)c1ccccc1)=N\OS(=O)(=O)c1ccc(F)cc1F	0
COC(=O)c1cccc([N+](=O)[O-])c1NC(C)=O	0
COc1cc(C2c3c(oc4ccccc4c3=O)C(=O)N2c2ccccn2)ccc1OCCC(C)C (configuration not stated)	3.45
C=CCSc1nc2ccccc2n1CC(=O)O	0
Cc1ccc(OCc2nn3c(Cc4ccccc4)nnc3s2)cc1	0
CCCCC#Cc1nc(NC)c2ncn([C@@H]3O[C@H](CO)C(O)[C@@H]3O)c2n1 (some centres not stated)	0
CCOC(=O)c1cnc2c(F)cc(F)cc2c1Sc1ccc(Cl)cc1	0
SMILES	Dicer inh
Clc1ccccc1-c1nnc2c3cnn(Cc4ccccc4)c3ncn12	0
O=C1CC(C(=O)Nc2ccccc2F)n2c(nc3ccccc32)N1 (configuration not stated)	0
CC1=C(C(=O)OCC(C)C)C(c2ccc(F)cc2)C2=C(CC(c3ccccc3)CC2=O)N1 (configuration not stated)	0
COc1ccc(-c2cnc(NCc3cc(Br)ccc3F)n2C)cc1	0
CCCCSC1=C(C#N)C(=O)NC(c2ccc(C(=O)O)cc2)S1 (configuration not stated)	0
CCCCOc1ccc(S(=O)(=O)n2cnc(C)c2)cc1	0
Cc1ccc(C(=O)NNc2ncnc3cc(-c4ccc(C(C)(C)C)cc4)sc23)cc1	6.2
Cc1cccc(C)c1OCC(O)Cn1c[n+](C)c2ccccc21 (configuration not stated)	0
CCCCC(=O)N(c1ccc2oc(=O)sc2c1)S(=O)(=O)c1cccs1	0
Cc1ccc(/C(O)=C2\C(=O)C(=O)N(Cc3cccnc3)C2c2cccnc2)cc1 (configuration not stated)	0
CC1=C(C(=O)OCCc2ccccc2)C(c2ccc3c(c2)OCO3)C2=C(CC(C)(C)CC2=O)N1 (configuration not stated)	0
Cc1ccc(S(=O)(=O)NNC(=S)Nc2ccc(Cl)cc2)cc1	6.09
COc1ccc(C2C(C#N)=C(N)Oc3n[nH]c(-c4ccccc4)c32)cc1OC (configuration not stated)	0
O=[N+]([O-])c1ccc(Oc2c(Cl)cc(S(=O)(=O)N3CCCCC3)cc2Cl)c(Cl)c1	0
CCOC(=O)CN(C(=O)COc1nc(-c2ccccc2)cc(C)c1C#N)c1ccc(C)cc1	0
O=C1C(=O)N(CCCN2CCOCC2)C(c2cccnc2)/C1=C(\O)c1ccc(F)cc1 (configuration not stated)	3.45
ONC=Nc1ccccc1Sc1nc2c(Cl)cc(Cl)cc2s1	0
Cn1c(CN2CCN(c3ccc(Cl)cc3)CC2)nc2ccccc21	6.14
CCOC(=O)NC(Nc1ccccc1F)(C(F)(F)F)C(F)(F)F	0
Cc1cc(N=C(N)N=C(N)N)ccc1Br	0
O=S(=O)(c1ccc(F)cc1)N1CCN(Cc2ccc3c(c2)OCO3)CC1	3.2
COC(=O)c1ccc(N2C(=O)C3C4C=CC(CC4)C3C2=O)cc1 (configuration not stated)	0
CCOC(=O)N/N=C(\C)c1oc(C)cc1C	0
CCOC(=O)c1sc2nc(C)nc(Nc3ccc4c(c3)OCCO4)c2c1C	0
COCCOC(=O)C1=C(C)NC2=C(C(=O)CC(C)(C)C2)C1c1ccc(OC)c(OC)c1 (configuration not stated)	3.7
SMILES	Dicer inh
CCOC(=O)c1ccc(-n2c(C)c3c(OC)cccc(=O)c3c2C)cc1	3.8
Cn1cc([N+](=O)[O-])c(C(=O)Nc2ccc(Cl)cc2)n1	0
COC(=O)c1ccc(Cn2c(C)cc(C)[n+]2C)o1	0
O=C1N(c2ccc(Cl)cc2)C2CS(=O)(=O)CC2N1c1ccccc1Cl (configuration not stated)	0
FC(F)(F)c1c(-c2nnnn2-c2ccccc2)cnn1-c1ccccc1Cl	0
CC(=O)N1N=C(c2ccccc2O)CC1c1ccc(Cl)cc1Cl (configuration not stated)	0
CCCc1c(C(=O)Nc2cc(-c3ccccc3)nn2C)cnn1-c1ccccc1	0
N#CC(=C1SCCCS1)S(=O)(=O)c1ccc(Cl)cc1	0
CC(C)CCn1c(=O)[nH]c2ccccc21	0
O=c1[nH]c(CN2CCCCC2)nc2c1oc1ccccc12	0
COc1cc(C(Nc2cc(C)ccn2)c2ccc3cccnc3c2O)ccc1O (configuration not stated)	11.1
COc1ccccc1CN1CCN(Cc2ccc3c(c2)OCO3)CC1	4.2
O=S1(=O)Cc2ccc(NS(=O)(=O)c3ccc(Br)s3)cc2C1	0
Cc1cc(C)cc(NC(=O)/C=C/C(=O)O)c1	7.1
CCOC(=O)C1=C(C)N=C2SCCN2C1c1ccccc1 (configuration not stated)	0
Cc1cc2n(n1)C(c1cccc(O)c1O)Nc1c(C)cccc1-2 (configuration not stated)	0
CC(C)(C)c1cc(CN2C(=O)c3ccccc3C2=O)cc(C(C)(C)C)c1O	0
CC1=C(OS(=O)(=O)c2ccc(F)cc2F)C(=O)CC1	0
N#CN=C(S/C=C/C(=O)c1cccc(Br)c1)SCc1ccccc1	0
CC1c2ccsc2CCN1S(=O)(=O)c1ccccc1 (configuration not stated)	3
CCCCN1C(=O)C(O)(CC(=O)c2ccc(OC)cc2OC)c2cc(Br)ccc21 (configuration not stated)	0
CCCCCOc1ccc(C2C(C(=O)OC)=C(C)N=C3SC(C)C(=O)N32)cc1 (configuration not stated)	0
CN(C)/C=N/S(=O)(=O)c1ccc(-n2nc(C(F)(F)F)cc2-c2cccs2)cc1	0
CN1CCN(C(=O)c2cnn3c(C(F)(F)F)cc(-c4ccco4)nc23)CC1	0
CSc1cc(-c2ccc(Oc3ccccc3)cc2)[nH]n1	0
SMILES	Dicer inh
Cc1ccc(-n2nnnc2/C=C\Nc2ccc(OC(F)(F)F)cc2)cc1	0
Cc1nn(S(=O)(=O)c2ccccc2)c(C)c1Cc1c(F)cccc1Cl	0
O=C1SC(c2ccccc2)=N/C1=C\c1ccc(Cl)cc1	0
Fc1ccc(N2CCN(Cc3cn[nH]c3-c3ccccc3)CC2)cc1	3.5
CCn1c(SCC(=O)c2ccccc2)nc2sc3c(c2c1=O)CCC3	0
O=C(NNc1ncc(C(F)(F)F)cc1Cl)c1c(F)cccc1F	0
CC1=C(C(=O)OC(C)C)C(c2cccnc2)C2=C(CC(c3ccccc3)CC2=O)N1 (configuration not stated)	0
CCC1C(=O)C2(CCCCC2)C(=O)OC1c1ccc(F)cc1 (configuration not stated)	0
COc1ccc(C2=NN3C(C2)c2ccccc2OC3c2ccncc2)cc1 (configuration not stated)	0
CC1CCC2C(=O)N(c3ccccc3O)C(=O)C2C1 (configuration not stated)	0

Compound activity (PubChem)
